Measurements taken from PubChem BioAssay AID624167 (Sanford-Burnham Center for Chemical Genomics, 2012).

experiment: inhibition of PEG-3 promoter-driven reporter – cell-based, HeLa, luciferase, CREF/GAPDH counter-screen panel, dose response (AID 624167); details: CREF/GAPDH counter-screens; run 1, dose range 1, at 100 µM (top of the series)

For Cc1ccc(/C=C2\SC(=S)N(CCCC(=O)Nc3ccccn3)C2=O)cc1, which inhibition is on record?
Its inhibition is 80.2%.

With CC1=NOC(=O)/C1=C\c1ccc(-c2ccccc2Br)o1 as the molecule, how does the inhibition read?
The inhibition was 94.2%.

Which inhibition does the source give for COc1ccc(/C=C2/CCCC(CN(C)C)C2=O)cc1 (stereo not drawn) here?
The inhibition was 80%.

With O=c1cnnc(N/N=C/c2ccccn2)[nH]1 as the molecule, how does the inhibition read?
The inhibition was 3.68%.

Which inhibition does the source give for Oc1[nH]c2ccc(Br)cc2c1N=NC(=S)N1CCOCC1 here?
Its inhibition is 75.3%.

Which inhibition does the source give for NC(C(=O)O)C1ON=C(Cl)C1O (stereo not drawn) here?
The inhibition was 67%.

Which inhibition does the source give for CCSc1nc2ccccc2n1C(=O)/C=C\c1ccc(OC)c(OC)c1 here?
The inhibition was 77.4%.

Which inhibition does the source give for Cc1ccsc1/C=N/Nc1cccc(C(=O)O)c1 here?
The inhibition was 95.8%.

For O=C(O)c1ccc(N/N=C/c2ccc3c(c2)OCO3)cc1, which inhibition is on record?
Its inhibition is 96.9%.

With CN1CCC2(CC1)N=C(c1ccc(F)cc1)C(=S)N2C(=O)c1ccc(C(C)(C)C)cc1 as the molecule, how does the inhibition read?
The inhibition was 93.1%.

For O=[N+]([O-])c1ccc(S(=O)(=O)c2ccccc2)nc1, which inhibition is on record?
The inhibition was 100%.

Which inhibition does the source give for O=C(N/N=C\c1c(O)ccc2ccccc12)c1cncc(Br)c1 here?
The inhibition was 65.3%.

For CCC(=O)NC(c1ccc(C)cc1)c1ccc2cccnc2c1O (stereo not drawn), which inhibition is on record?
The inhibition was 36.2%.

For Cc1ccc(C)c(S(=O)(=O)N2CCN(c3ncnc4sccc34)CC2)c1, which inhibition is on record?
Its inhibition is 62.6%.

With COc1ccc2c(c1)c(=Cc1ccc(N(C)C)cc1)c1cc(-c3ccccc3)[n+](C)n12 as the molecule, how does the inhibition read?
Its inhibition is 99.5%.

With CN=c1sc2c(n1C)C(=O)c1ccccc1C2=O as the molecule, how does the inhibition read?
The inhibition was 89.9%.

For COc1ccc(C(NC(=O)C(C)C)c2ccc3cccnc3c2O)cc1 (stereo not drawn), which inhibition is on record?
The inhibition was 31.4%.

For CCCC(=O)NC(c1ccc(OC)cc1)c1ccc2cccnc2c1O (stereo not drawn), which inhibition is on record?
The inhibition was 67.4%.

For CCCCCCCn1c(=N)n(CC(=O)c2ccco2)c2ccccc21, which inhibition is on record?
Its inhibition is 92.5%.

For O=[N+]([O-])c1nn(-c2ccc3c(c2)OCCO3)n(O)c1=Nc1ccc(Cl)cc1, which inhibition is on record?
The inhibition was 78.7%.

Which inhibition does the source give for Cc1cc(Br)ccc1NC(=O)CNC(=O)Cn1ncc(Cl)c(Cl)c1=O here?
Its inhibition is 98.5%.

For COc1cccc(OC)c1C(=O)Nc1cc(C)nn1-c1nc2ccccc2[nH]1, which inhibition is on record?
Its inhibition is 50.8%.

Which inhibition does the source give for COc1cc(C(=O)N/N=C(\c2ccccc2)c2ccccn2)cc(OC)c1OC here?
Its inhibition is 20%.

For CC1=CC2C(C(O)CC3(C)C2CC(C)C32OCOC23COCO3)C2(C)C/C(=C\O)C(=O)C=C12 (stereo not drawn), which inhibition is on record?
Its inhibition is 99.5%.

Which inhibition does the source give for C/C(=N\NC(=O)c1c(C)nc2ccccn12)c1ccc(O)cc1O here?
Its inhibition is 3.34%.

Which inhibition does the source give for O=C(N/N=C/c1cc([N+](=O)[O-])ccc1O)c1ccc(COc2ccc3c(c2)CCC3)o1 here?
Its inhibition is 27.1%.

With N=c1n(CC(=O)c2ccc([N+](=O)[O-])cc2)c2ccccc2n1Cc1ccc(Cl)cc1 as the molecule, how does the inhibition read?
The inhibition was 86%.

With CCCC(=O)NC(c1ccc(C(C)C)cc1)c1ccc2cccnc2c1O (stereo not drawn) as the molecule, how does the inhibition read?
Its inhibition is 54.3%.

For CCCn1nc(C(=O)Nc2nc(-c3ccccn3)cs2)c2ccccc2c1=O, which inhibition is on record?
The inhibition was 13.9%.

Which inhibition does the source give for CC(C)CC1C(=O)N(Cc2cn(Cc3ccco3)nn2)CCS(=O)(=O)N1Cc1ccc(-c2ccc(F)cc2)cc1 (stereo not drawn) here?
Its inhibition is 60.2%.

For COC1CC(C)C(OC)c2cc(O)cc(c2O)NC(=O)C(C)=CC=CC(C)C(OC(N)=O)C(C)=CC(C)C1OC (stereo not drawn), which inhibition is on record?
Its inhibition is 87.1%.

For COc1ccc(-n2cc(-c3ccccc3)c3c(N4CCOCC4)ncnc32)cc1, which inhibition is on record?
The inhibition was 87.7%.

With Cc1ccc(OCC(=O)c2cc(C)n(Cc3ccco3)c2C)c([N+](=O)[O-])n1 as the molecule, how does the inhibition read?
Its inhibition is 70.8%.
